Assay outcomes as filed in PubChem BioAssay.
FMDV antiviral: blocks foot and mouth disease virus | Potency, µM (top dose mostly 57.9 µM), without a hit: at the top dose activity change, negative = inhibition, usual class: inhibitors | FMDV antiviral cell-based qHTS | AID 1159524 | 410,000 tested, 1.2% active; calls by dose curve; tested in HEK293T cells; further: read-out not given here; potency means the concentration at half of the fitted maximal effect; nearly all actives have a fitted effect of over 45% in size
VACV Venus inh: vaccinia inhibition (Venus reporter); Vaccinia virus Venus reporter expression, fluorescence; Potency, µM (series often up to 36.5 µM), for inactives: at the highest dose activity change, negative = inhibition, hits mostly inhibitors; 330,000 tested, 0.46% active; AID 720580; calls by dose curve; tested in A549 cells; further: potency means the concentration at half of the fitted maximal effect; nearly all actives have a fitted effect of over 30% in size
HCV inhibitor: HCV inhibition; Huh7.5.1 HCVcc-Cre infection, luciferase reporter, 44 h; Potency, µM (highest dose often 41.8 µM), inactives show at the highest dose activity change, negative = inhibition, hits mostly inhibitors; 340,000 tested, 3.4% active; active means well fitted inhibition curve with a large enough effect; inconclusive means small, poorly fitted or top-dose-only effect, or another doubt; inactive means no such curve, though single readings can be large or run the other way; further: potency means the concentration at half of the fitted maximal effect
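After 44 h co-culture of compound, cells and HCVcc-Cre (~0.5 moi), substrate is added for 15 min at room temperature and luciferase measured over 15 sec. Cells were seeded at 1,000/well and pre-cultured 4 h.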
VACV mCherry inh: inhibitors of vaccinia virus infection (mCherry reporter signal). Vaccinia virus mCherry reporter infection, fluorescence. Potency, µM (doses to about 36.5 µM), for the others: at the top dose activity change, negative = inhibition, actives largely listed as inhibitors. 310,000 tested, 0.63% active; calls by dose curve; tested in A549 cells; further: potency means the concentration at half of the fitted maximal effect; nearly all actives have a fitted effect of over 35% in size
HCMV antiviral: human cytomegalovirus inhibition. HFF cells, HCMV-luciferase reporter, 72 h; active compounds read low. activity change, negative = inhibition, % at 57.5 µM. 410,000 tested, 4.5% active. AID 1259415; in the data active means activity change below about -60%; inconclusive means no clear call, values can overlap the other calls; inactive means above about -39%
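Luciferase read-out from HCMV-luciferase-infected HFFs (MOI 1 PFU/cell) 72 h post infection at 37C; compounds added after 16 h cell attachment; activity normalized between buffer-only basal and Salinomycin (10uM) inhibitor controls.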
Starred values were filed as active, the others as inactive; i = inactive; ? = inconclusive; . = no result shown; ! = a repeat was not active; [ ] = dose if it differs, or a comment. Shown are actives, neighbours in structure and some others; about 7.3% of the full set was active somewhere. On the % scale 0 is the no-effect control and ±100 the full control effect.

SMILES | FMDV antiviral | VACV Venus inh | HCV inhibitor | VACV mCherry inh | HCMV antiviral
CC1Cn2cc(C(=O)Nc3cccc(C(F)(F)F)c3)c(=O)c3c(Cl)ccc(c32)O1 (configuration not stated) | -13.0% | 8.9% | . | -4.6% | 10.1
CCOC(=O)C1CCN(C(=O)Cn2nc(CC)n3c(cc4occc43)c2=O)CC1 | ? | 1.7% | . | -7.5% | 7.6
CNc1nc2cnc(Nc3ccccn3)cc2n1-c1cc(OC)c(OC)c(OC)c1 | . | . | . | . | -4.3
Cn1nnnc1SCc1ccc([N+](=O)[O-])cc1 | -1.9% | -11.9% | 14.4% | -8.3% | -9.6
CCN(Cc1ccccc1)C(=O)CN1C(=O)COc2ccc(S(=O)(=O)N3CCCCCC3)cc21 | -11.5% | -8.0% | -11.3% | -14.1% | -76.5*
Cc1ccc(NC(=O)COc2cccc(C)c2C)cc1S(=O)(=O)N1CCCCCC1 | ? | -5.0% | 6.31µM* | i | ?
C=C1C=C(C(F)F)n2ncc(C(=O)NC(C)CC)c2N1 (configuration not stated) | . | -13.7% | . | -4.8% | .
COc1cccc2sc(=NC(=O)CS(=O)(=O)c3ccc(F)cc3)n(C)c12 | ? | -7.3% | 2.5%[8.37 µM] | -16.7% | -18.6
CCn1c(C(=O)OC)cc2c1ccn2-c1ccc(F)cc1 | -60.2% | -6.2% | 4.47µM* | -10.8% | 69.6
Cn1cccc1C(=O)N1CCC[C@@]2(CCN(C(=O)Nc3cccc(F)c3)C2)C1 | 0.5% | . | . | . | .
COc1cccc(NC(=O)CSc2nc3ccccc3c(=O)n2C)c1 | 0.0% | . | 22.4µM* | . | ?
Cc1nc2cccnc2n1-c1cccc(C(=O)N2CCN(c3cccc(Cl)c3)CC2)c1 | 25.1µM* | -27.6% | . | ? | 0.0
Nc1ccc(S(=O)(=O)Nc2nccc(/C=C/c3cccc(Br)c3)n2)cc1 | -20.4% | -13.5% | 16.3% | -29.7% | -73.3*
CCCC(=O)Nc1cccc(OCc2cc(=O)n3cccc(C)c3n2)c1 | 11.5% | -18.7% | . | -7.5% | 19.3
Nc1cc(=O)[nH]c(=S)[nH]1 | . | -2.5% | . | -5.7% | .
CN(C)S(=O)(=O)Oc1ccc(C(=O)Nc2cccc(C(F)(F)F)c2)cc1 | 14.1µM* | . | 11.2µM* | . | -76.2*
CN(C)CCCNS(=O)(=O)c1ccc(N2CCN(Cc3ccc4c(c3)OCO4)CC2)c([N+](=O)[O-])c1 | -19.5% | -10.7% | 5.62µM* | ? | -37.6
Cc1ccc(S(=O)(=O)N2CCN(c3nc(-n4ccnc4)nc4ccccc34)CC2)cc1 | . | -17.2% | . | i | .
Cc1cccc(C(=O)OCC(=O)c2c(N)n(CC(C)C)c(=O)n(C)c2=O)c1O | -21.0% | -8.6% | ? | -15.1% | -17.5
CCCOC(=O)c1ccc(Oc2c(-c3ccc(O)cc3O)n[nH]c2C)cc1 | -8.0% | ? | ? | . | -76.8*
Cc1ccc(S(=O)(=O)Cc2cc(F)c([N+](=O)[O-])cc2[N+](=O)[O-])cc1 | -40.7% | ? | ? | 2.82µM* | .
CCSc1nc(-c2ccccc2)c2cc(Cl)ccc2n1 | -12.2% | 3.4% | 14.4% | -14.9% | 12.1
NCCNc1ccc(C(=O)N2c3ccccc3Sc3ccccc32)cc1[N+](=O)[O-] | ? | -22.8% | 11.2µM* | -4.7% | 30.3
COc1ccc(-c2nc3cc(NC(=O)c4ccc(C)cc4)ccc3o2)cc1Cl | 0.0% | -8.3% | . | -10.0% | -30.2
O=C(NCCN1C(=O)S/C(=C\c2cccnc2)C1=O)c1cc(S(=O)(=O)N2CCOCC2)ccc1F | -22.3% | . | -9.6% | . | ?
SMILES | FMDV antiviral | VACV Venus inh | HCV inhibitor | VACV mCherry inh | HCMV antiviral
Cn1c(=O)n(C)c2cc([N+](=O)[O-])c(N3CCN(C(=O)c4ccccc4Br)CC3)cc21 | 15.8µM* | -18.2% | 12.6µM* | i | ?
CCCc1cc(N2CCN(c3cc(Cl)ccc3C)CC2)n2cnnc2n1 | ? | -15.2% | . | -15.4% | -16.7
CCCCCn1c(CN(C)Cc2ccccc2)nc2c1c(=O)n(C)c(=O)n2C | -11.4% | . | 14.1µM*! | . | 9.7
CCC(C)NC(=O)CSc1nc2cc3c(cc2c(=O)n1CCCCCC(=O)NCc1ccc(OC)cc1)OCO3 (configuration not stated) | -3.2% | -1.7% | . | -12.3% | 27.8
O=C(N/N=C/c1c(-c2ccccc2)[nH]c2ccccc12)c1cccnc1 | 6.4% | . | 10µM* | . | 86.9
CC1CCC/C=C/C2CC(O)CC2C(O)/C=C/C(=O)O1 (configuration not stated) | -23.6% | ? | 0.708µM* | ? | -99.7*
CCn1c(C)c(C)c2cc(C(=O)NCc3ccc(OC(C)C)cc3)ccc21 | 10.6% | -14.8% | . | -11.3% | ?
C/C(=N\NC(=O)NC1CCCCC1)c1ccc(Cl)s1 | 18.1% | -4.0% | 3.16µM* | -2.1% | 10.7
CCc1ccc(CNC(=O)c2cnc3sc(N(CC)CC)nn3c2=O)cc1 | -20.2% | -9.8% | . | i | ?
CC(=O)O[C@@H]1C[C@H]2C(C)(C)C(=O)C=C[C@]2(C)[C@H]2CC[C@@]3(C)[C@H](c4ccoc4)OC(=O)[C@H]4O[C@]43[C@@]21C | 15.8µM* | ? | ? | 7.94µM* | -78.8*
Cc1nc(N2CCC(C)CC2)c2c(C)c(C(=O)Nc3cccc(C(F)(F)F)c3)sc2n1 | ? | -23.1% | ? | i | 10.7
C=CCN1CC(COCc2ccccc2)OCCS1(=O)=O (configuration not stated) | . | . | . | . | -6.3
Cn1cccc1C(=O)N1CCC2(CCN(Cc3ccncc3)CC2)CC1 | -17.2% | . | . | . | .
COC(=O)C1=C(C)N(Cc2ccccc2)C(=NCc2ccc(OC)cc2)N[C@H]1c1ccccc1 | 0.0% | ? | ? | -23.2% | -36.9
Cc1cc(N2CCOCC2)nc2ccc(NC(=O)CCC(=O)N3CCCCC3)cc12 | 43.0% | . | -26.4% | . | 146.3
Cn1cnc([N+](=O)[O-])c1S(=O)(=O)Oc1ccccc1 | 25.1µM* | -7.3% | ? | -13.6% | 42.9
COc1ccc(-c2c(C(F)(F)F)oc3c(CN4CCN(C)CC4)c(O)ccc3c2=O)cc1 | -17.0% | -10.7% | 2.6% | . | -6.0
CCOC(=O)c1c(-c2ccc(OC)cc2)oc2ccc(OC(=O)N(C)C)cc12 | ? | . | 0.316µM* | . | -20.6
CN(Cc1ccccc1)Cc1nc2c(c(=O)n(C)c(=O)n2C)n1Cc1ccc(Cl)cc1 | -4.9% | . | 14.1µM* | . | -16.8
COC(=O)C1=C(C(=O)OC)[C@@H]2N(Cc3ccccc3)c3ccccc3[C@@]23C[C@@H](C(=O)OC)N(C(=O)c2ccc(Br)cc2)C3=N1 | ? | 10µM* | -1.6% | ? | .
Cc1ccc2cccc(NS(=O)(=O)c3ccccc3)c2n1 | ? | -15.7% | -5.4% | -4.5% | -80.0*
Cc1cnc(C(=O)N2CCN(c3ccc(C(F)(F)F)cn3)CC2)cn1 | -22.3% | -11.6% | 2.9% | -16.6% | -11.9
CCCCN(CC)C(=O)CSc1nc2n[nH]c(C)c2c(=N)n1-c1ccc(CC)cc1 | ? | -20.4% | . | -25.1% | 52.4
Cc1c(Cl)cccc1NS(=O)(=O)c1ccc(NS(=O)(=O)c2ccc3c(c2)OCCO3)cc1 | 3.4% | -5.6% | . | 2.8% | -105.5*
Cc1cccc(C(=O)NC(=S)NNC(=O)Cc2ccccc2)c1 | -25.7% | -7.0% | ? | -25.8% | -83.5*
